Measurements taken from PubChem BioAssay AID1117289 (Broad Institute, 2014).
Results with a measured potency or affinity are listed apart. Inconclusive results are not listed.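 The calls were made as follows: active = inhibitor whose fitted half-maximal dose is at most twice the top tested dose in every run; inconclusive = runs disagree, poor fit, or flat fit inhibiting 30 to 70%; inactive = every run inactive, flat, rising or too weak.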

Target: Endoplasmic reticulum aminopeptidase 2 (Homo sapiens) (UniProt Q6P179)
Assay: ERAP2 aminopeptidase inhibitors, dose response, selectivity assay for selective ERAP1 modulator project, biochemical, plate reader, dry powder, set 2 (AID 1117289)
Conditions: purified ERAP2, Arg-AMC hydrolysis fluorescence, 1 h; series mostly up to 50 µM; activity change, negative = inhibition: at the top concentration

Sequence of Endoplasmic reticulum aminopeptidase 2 (Homo sapiens) (Q6P179 whole entry, looked up): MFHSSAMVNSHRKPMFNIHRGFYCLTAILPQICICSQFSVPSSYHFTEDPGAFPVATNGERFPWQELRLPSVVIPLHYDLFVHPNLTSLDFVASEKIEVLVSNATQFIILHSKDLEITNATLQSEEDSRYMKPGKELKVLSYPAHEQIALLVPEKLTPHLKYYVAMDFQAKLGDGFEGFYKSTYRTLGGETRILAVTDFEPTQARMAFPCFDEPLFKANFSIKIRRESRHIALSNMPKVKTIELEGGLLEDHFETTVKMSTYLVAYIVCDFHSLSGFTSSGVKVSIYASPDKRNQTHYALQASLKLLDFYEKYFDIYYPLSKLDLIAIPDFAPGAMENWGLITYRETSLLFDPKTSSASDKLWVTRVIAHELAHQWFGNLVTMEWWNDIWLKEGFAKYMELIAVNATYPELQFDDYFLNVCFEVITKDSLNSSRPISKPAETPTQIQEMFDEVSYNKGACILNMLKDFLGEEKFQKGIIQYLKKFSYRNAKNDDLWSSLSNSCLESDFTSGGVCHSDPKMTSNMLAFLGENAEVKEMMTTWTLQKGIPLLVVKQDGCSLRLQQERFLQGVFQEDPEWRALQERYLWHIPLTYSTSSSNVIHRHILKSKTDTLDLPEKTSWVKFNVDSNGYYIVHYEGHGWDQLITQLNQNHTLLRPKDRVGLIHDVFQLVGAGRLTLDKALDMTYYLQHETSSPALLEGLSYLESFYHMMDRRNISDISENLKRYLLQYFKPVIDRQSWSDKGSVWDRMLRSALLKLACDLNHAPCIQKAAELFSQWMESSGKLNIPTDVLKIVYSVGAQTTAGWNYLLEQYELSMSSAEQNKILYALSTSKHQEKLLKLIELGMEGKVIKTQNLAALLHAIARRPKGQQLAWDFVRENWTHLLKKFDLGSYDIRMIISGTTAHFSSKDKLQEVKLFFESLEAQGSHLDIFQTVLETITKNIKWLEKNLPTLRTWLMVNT

Activity change, negative = inhibition, inactive:
Cc1ccc(C(=O)O)cc1S(=O)(=O)Nc1cc(C(F)(F)F)ccc1N1CCCCC1 -10.5%, O=C(O)c1cc(F)cc(S(=O)(=O)Nc2cc(C(F)(F)F)ccc2N2CCCCC2)c1 -23.2%, COc1ccc(C(=O)O)cc1S(=O)(=O)Nc1ccccc1N1CCCCC1 -9.84%, COc1ccc(C(=O)O)cc1S(=O)(=O)Nc1cc(C(F)(F)F)ccc1N(C)C 33.6%
